Results from the supplement of paper PMC11417369.
± gives the standard deviation of the averaged measurements. Whole data set: some 25,000 sequences, median “ln(normalized median fluorescence intensity)” near 10, cut for the highest 2% near 12. The full list was thinned out, with the highest values kept by preference.

These sequences were tested on PfAP2-G AP2 domain (GST-tagged) (assay: gcPBM binding intensity (ln(normalized median fluorescence intensity)); higher = stronger DNA binding).
Summary of the method: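 In this array assay, P. falciparum DNA-binding domains with a GST tag, expressed in E. coli, were applied for 1 h to primer-extended double-stranded 36-bp intergenic genomic probes and negative controls on an Agilent 4 × 180k array. Bound protein was visualised with Alexa488 anti-GST antibody at 488 nm. Binding intensity is the highest Masliner-normalised natural-log median intensity across replicate spots of either probe orientation.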

Row | Sequence | gcPBM binding intensity (ln)
1 | TACATAAATACATACACACACATATAACCAATGTAG [CACACA_site5243] | 10.3 ± 0.11
2 | AAACAACATGGACACGCACACACAAAAAAAGCATGC [CACACA_site73] | 11 ± 0.48
3 | ATGGACTTTTATAGTTGTACATACTATGAGAACTTT [XGTACX_site2800] | 11.7 ± 0.85
4 | TATTTGTGCCAAAAATGAAAAAGTTTGTATAAAACC [CACACA_negctrl_site1406] | 10.1 ± 0.17
5 | TTAAATGAAAAAATATGTACGTATAATAAGAAATAT [XGTACX_site6619] | 11.6 ± 0.87
6 | AAAGATAAAATATATACACACACATAAATACGTACA [CACACA_site8275] | 11.3 ± 0.88
7 | TCATATATATTATACACACACATATATAAATATATA [CACACA_site967] | 10 ± 0.23
8 | GACAAAATGATAGGGACACACAATATCAATGTTTAA [CACACA_site765] | 10.7 ± 0.51
9 | TTAGTTATTATAATTTGTACACAAATGGTAAAGTAT [XGTACX_site2343] | 11.2 ± 0.71
10 | ATATATATATATATATGTACATAATGCATATAATAT [XGTACX_site6142] | 11.1 ± 0.52
11 | CAAAAATAAATATAAACACACAATAAATAAATAAAT [CACACA_site891] | 9.74 ± 0.057
12 | ATGTTGTGTATATATACACACATACATATATATATA [CACACA_site8461] | 10.4 ± 0.43
13 | CAAAAATAATTTAGGTGTACAAATTTGACAAAAAAA [XGTACX_site188] | 11.7 ± 0.59
14 | TGCTCTAATTTATATACACACAAATATGTACACATA [CACACA_site7845] | 11.7 ± 1.2
15 | TATGTGTAATATTTTTGTACAGAAAAAAAAAAAAAA [XGTACX_site7075] | 10.8 ± 0.77
16 | TATAATATATTTTAATGTACGTACATCCCGATTAAT [XGTACX_site7651] | 11.7 ± 0.86
17 | ATATATATATATATATGTACACATATATGTGTTTGT [XGTACX_site62] | 11.4 ± 0.88
18 | AAATATATATAAGCGTGTACACATTCTGAGTGTTGT [XGTACX_site1088] | 11.7 ± 1.1
19 | TATGGAATAATACGCGTACACACATATATATATTAA [CACACA_site132] | 11.6 ± 0.93
20 | TATTTACATTTTAGTAGTACATATATGTATATATAT [XGTACX_site6839] | 11.3 ± 0.79
21 | ATGTATATATTTTTATGTACATATTTTTAATTTATA [XGTACX_site2982] | 11.4 ± 0.87
22 | TTTTCAAAATGTTGTACACACAAAAAAAAAAAAAAA [CACACA_site1550] | 11.5 ± 1
23 | TGGAAATTCTCAGGAGTGCATATTTGCAGTTTACGT [GTGCAC_site9768] | 10.3 ± 0.25
24 | TCCTCTTCAATATATATATATTATAAATAAATAAAT [CACACA_negctrl_site1756] | 9.91 ± 0.38
